Among the data in PubChem BioAssay (NCI) are growth values, retold here.

Compounds without any hit were thinned out: in the full panel of roughly 83,000, 20% have a hit.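 48-hour exposure, single concentration, 96-well plates; percent growth endpoint where 0 means no net growth. Active: below 10.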 A number with no mark means an inactive call. Active and inactive are the calls of the source.

In this assay the test system is SNB-75 CNS. As to the kind of experiment: NCI-60 one-dose screen, 48 h (100 = growth as untreated, 0 = no growth, -100 = all killed). The conditions noted are these: 10 µM unless noted.
Turning to `Cc1ccc(NC(=O)c2ccc(CN3CCN(C)CC3)cc2)cc1Oc1ccc(-c2[nH]nc3ncnc(N)c23)cc1`, the growth was 75.1%. The result for `CCCn1cnc2c(c1=N)C(c1ccc(Cl)cc1)c1sc3c(C)cccc3c1O2` (stereo not drawn) reads 26.7%. `C=C(C=O)[C@@H]1CC[C@]2(C)[C@H](CC=C3[C@H]4[C@@H](C)[C@H](C)CC[C@]4(C(=O)OC)CC[C@]32C)[C@@]1(C)CCC#N`: the growth was 67.6%. For the molecule `NC(N)=Nc1ccc(Oc2cccc(NC(N)=Nc3ccc(I)cc3F)c2)cn1`, the growth was 77.5%.

Turning to `Cc1occc1-c1nc2s/c(=C/c3ccc(-c4cc(C(F)(F)F)ccc4Cl)o3)c(=O)n2n1`, the growth was 97.5%. With `C[C@H]1c2[nH]c3ccccc3c2C[C@H]2C(=O)N(CCCCCCC(=O)NO)CC(=O)N21`, the growth was 82.1%.

Consider `COc1ccc(-c2cc(-c3ccc(Cl)cc3)c(C#N)c(=O)n2Cc2ccc(C(=O)O)cc2)cc1`, for which the growth is 3.46% (active). The figure for `O=C1[C@H]2Cc3c([nH]c4ccccc34)[C@@H](c3ccc(Cl)cc3)N2C(=O)CN1C1CCN(Cc2ccccc2)CC1` is 79.8%; for `COc1cc(-c2nn(C(C)(C)C)cc2-c2ccnc(NCCCNS(=O)(=O)c3ccc(C)cc3)n2)ccc1Cl` it is 54.7%.

As to `CCCCNNC(=O)c1ccc(-c2cccc(F)c2F)cc1`, the growth is 80.7%.

With `CC1(C)CC[C@]2(C(=O)N3CCOCC3)CC[C@]3(C)C(=CC[C@@H]4[C@@]5(C)C/C(=C/c6ccccn6)C(=O)C(C)(C)[C@@H]5CC[C@]43C)[C@@H]2C1`, the growth was 34.1%.

Turning to `O=S(=O)(NCCNc1nccc(-n2cnc3ccccc32)n1)c1ccc(Br)cc1`, the growth is 74.1%. The result for `CC1(C)CC[C@]23CC[C@]4(C)[C@H](CC[C@@H]5[C@@]6(C)CCCN(CO)C(C)(C)[C@@H]6CC[C@]54C)[C@H]2[C@H]1OC3` reads 112%. On to `O=C1[C@H]2Cc3c([nH]c4ccccc34)[C@@H](c3ccc(Br)cc3)N2C(=O)CN1C1CCN(CC2CCCCC2)CC1`, for which the growth is -1.64% (active). For `COc1ccc([C@H]2c3[nH]c4ccccc4c3C[C@H]3C(=O)N(C4CCN(Cc5c(Cl)cccc5Cl)CC4)CC(=O)N23)c(OC)c1`, the growth is 99.3%.

`NS(=O)(=O)c1ccc(Nc2nc(Nc3ccccc3)nc3nnc(SCC(=O)NC4CCCCC4)n23)cc1`: the growth is 115%. Regarding `O=C(NNc1nc2cc(F)ccc2n2c(CN3CCC(O)C3)ccc12)c1cnccn1` (stereo not drawn), the growth was 51.9%.

With `CCN(CC)c1cn(-c2ccc(S(N)(=O)=O)cc2)nn1`, the growth is 83%. The result for `O=[N+]([O-])c1cc(/C=N/Nc2nc(N/N=C/c3ccc(Cl)c([N+](=O)[O-])c3)nc(N3CCCCC3)n2)ccc1Cl` reads 136%. As for `CC(=O)Nc1cccc(Nc2nc(N[C@@H](C)c3ccccc3)c3ccccc3n2)c1`, the growth was -19.3% (active). Consider `COc1ccc(COc2ccc(/C=C3\C(=O)Nc4ccccc43)cc2OC)cc1`, for which the growth was 97.4%. As to `CCNC(=O)Oc1ccc(/C(=C(/C)c2ccccc2)c2ccc(OCCN3CCCCCC3)cc2)cc1`, the growth was -0.681% (active).

For `COc1cc(/C=N/NC(=O)c2cn(C3CC3)c3c(OC)c(N4CC5CCCNC5C4)c(F)cc3c2=O)ccc1O` (stereo not drawn), the growth was 106%. As to `CC(C)c1ccc(NCc2cn(-c3ccc(C(=O)O)cc3)nc2-c2cc(C(F)(F)F)cc(C(F)(F)F)c2)cc1`, the growth was 89%. Regarding `C[C@@H]1C[C@H]2C(=O)O[C@@H](C)C(NC(=O)[C@H](Cc3cc(F)cc(F)c3)NC(=O)Nc3ccc(Cl)cc3F)C(=O)N3CCC[C@H]3C(=O)N3CCCC[C@H]3C(=O)N[C@@H](CO)C(=O)N2C1` (stereo partly drawn), the growth is 30.8%. Regarding `CC(=O)O[C@@H]1C(=O)N(c2cnccn2)[C@H]1c1ccccc1[N+](=O)[O-]`, the growth was 21.5%. As to `C=C1CC[C@@H]2[C@]3(C)COC(c4ccccc4)O[C@@H]3CC[C@@]2(C)[C@@H]1C/C=C1/C(=O)OC[C@H]1O` (stereo partly drawn), the growth is 100%. The result for `Nc1nc(-c2cccc([N+](=O)[O-])c2)c(N=Nc2cccc([N+](=O)[O-])c2)s1` reads -8.63% (active); that for `Nc1cc(F)ccc1NC(=O)c1ccc(NC(=O)C/C=C/c2cccnc2)cc1`, 51.3%. For the molecule `CCc1nn2c(C)cc(C)nc2c1Cc1ccc(/C=C/CN2CCN(CCOCCOCCN3CCN(C/C=C/c4ccc(Cc5c(CC)nn6c(C)cc(C)nc56)cc4)CC3)CC2)cc1`, the growth was 99%.

Take `COc1ccc(NC(=O)CSc2nnc(-c3ccc4nc(-c5ccccc5)[nH]c4c3)o2)cc1`: the growth was 101%. With `COc1ccc(N2C(=O)c3cc(Cl)ccc3NC2SCc2ccccc2)cc1` (stereo not drawn), the growth was 94.9%.

As to `O=C(CSc1nc2ccccc2c(=O)n1-c1ccccc1)Nc1ccc(-c2nc3ccc([N+](=O)[O-])cc3[nH]2)cc1`, the growth is 82.5%.

As to `O=C(NCCn1ccnc1)c1ccc(-c2nc3ccc4[nH]ncc4c3c3c2CCCC3)cc1`, the growth was 52.6%. Consider `CCCC(=O)NC(c1cccnc1)c1cc(C(C)(C)C)c2cccnc2c1O` (stereo not drawn), for which the growth was 37.4%. The figure for `NC(N)=Nc1ccc(Oc2cccc(Nc3ccc(Cl)cc3)c2)cn1` is 22.9%; for `O=C(CN1CCN(c2cc(=O)[nH]c3ccc(F)cc23)CC1)Nc1ccc(Cl)cc1` it is 13%. For the molecule `C=C(C=O)[C@@H]1CC[C@]2(C)[C@H](C(=O)C=C3[C@H]4C[C@](C)(C(=O)OC)CC[C@]4(C)CC[C@]32C)[C@@]1(C)CCC#N`, the growth is 66.1%.
